Experimental data: PubChem BioAssay (NCATS)
Results filed as inconclusive are left out. Activity calls are given as the source filed them. The call rests on the fitted dose curve; in most records, active means well fitted cell-killing curve with a large enough effect; inconclusive means small, poorly fitted or top-dose-only effect, or effect the other way; inactive means no such curve, though single readings can be large or run the other way.

Tests used:
[1] = Quantitative High-Throughput drug screen in 47 multiple myeloma cell lines against the NCATS MIPE library collection: UTMC2_PLB cell viability assay (AID 1919868); settings: CellTiter-Glo ATP luminescence, 48 h; viability (% of DMSO control): at 45.8 µM (top of the series); further: nearly all actives have a fitted effect of over 55% in size
Outline: (§1)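 500 cells/well per myeloma line exposed to pinned MIPE 4.0 compounds for 48 h at 37 °C, 5% CO2. Viability read as ATP by CellTiter-Glo luminescence, normalised to DMSO-only (100%) and media-only (0%) wells.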

[2] = Quantitative High-Throughput drug screen in 47 multiple myeloma cell lines against the NCATS MIPE library collection: PE2_PLB cell viability assay (AID 1919869); further: nearly all actives have a fitted effect of over 35% in size
Outline: as §1

[3] = Quantitative High-Throughput drug screen in 47 multiple myeloma cell lines against the NCATS MIPE library collection: PCM6_Riken cell viability assay (AID 1919870); further: nearly all actives have a fitted effect of over 30% in size
Outline: as §1

[4] = Quantitative High-Throughput drug screen in 47 multiple myeloma cell lines against the NCATS MIPE library collection: RPMI8226_ATCC cell viability assay (AID 1919871); further: nearly all actives have a fitted effect of over 30% in size
Outline: as §1

[5] = Quantitative High-Throughput drug screen in 47 multiple myeloma cell lines against the NCATS MIPE library collection: KMS11_JCRBsus cell viability assay (AID 1919873); further: nearly all actives have a fitted effect of over 50% in size
Outline: as §1

[6] = Quantitative High-Throughput drug screen in 47 multiple myeloma cell lines against the NCATS MIPE library collection: KMS28BM_JCRB cell viability assay (AID 1919874); further: nearly all actives have a fitted effect of over 35% in size
Outline: as §1

[7] = Quantitative High-Throughput drug screen in 47 multiple myeloma cell lines against the NCATS MIPE library collection: OPM2_DSMZ cell viability assay (AID 1919872); further: nearly all actives have a fitted effect of over 30% in size
Outline: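 CellTiter-Glo luminescence (ATP) after 48 h compound exposure, 37C/5% CO2; 500 cells/well; MIPE 4.0 approved/investigational drugs pinned in; DMSO = 100%, media only = 0% viability.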
Potency means the concentration at half of the fitted maximal effect.

| Compound | Potency [1] | Potency [2] | Potency [3] | Potency [4] | Potency [5] | Potency [6] | Potency [7] | viability (% of DMSO control) [1] |
| --- | --- | --- | --- | --- | --- | --- | --- | --- |
| CN(C)c1cc(NC(=O)CNC(C)(C)C)c(O)c2c1C[C@@H]1C[C@H]3[C@H](N(C)C)C(=O)C(C(N)=O)=C(O)[C@@]3(O)C(=O)C1=C2O | 13.2 µM (active) | inactive | inactive | inactive | inactive | inactive |  |  |
| O=C(CCCCCCC(=O)Nc1ccccc1)NO | 0.662 µM (active) | 3.32 µM (active) | 3.32 µM (active) |  | 2.64 µM (active) | 2.09 µM (active) | 4.69 µM (active) |  |
| CCOC(=O)C1=C(N)Oc2ccc(Br)cc2C1C(C#N)C(=O)OCC (stereo unspecified) | 18.7 µM (active) | 20.9 µM (active) | 16.6 µM (active) | 26.4 µM (active) | 23.5 µM (active) | 20.9 µM (active) |  |  |
| CO[C@H]1C=CC=C(C)C(=O)NC2=CC(=O)C(NCCN(C)C)=C(C[C@@H](C)C[C@H](OC)[C@@H](O)[C@@H](C)C=C(C)[C@@H]1OC(N)=O)C2=O | 0.0662 µM (active) | 0.0935 µM (active) | 0.105 µM (active) | 0.0469 µM (active) | 0.0093 µM (active) | 0.166 µM (active) | 0.0743 µM (active) |  |
| c1ccc2c(Cc3c[nH]c4ccccc34)c[nH]c2c1 | inactive | 2.96 µM (active) | 4.69 µM (active) |  | 23.5 µM (active) | 18.7 µM (active) | 26.4 µM (active) |  |
| CN(C)Cc1cccc(N=C(c2ccccc2)c2c(O)[nH]c3cc(C(=O)N(C)C)ccc23)c1 | 16.6 µM (active) | 20.9 µM (active) | 10.5 µM (active) | 10.5 µM (active) |  |  |  |  |
| O=C1C(Cl)=C(NCCN2CCOCC2)C(=O)c2ncccc21 | 8.33 µM (active) | 2.35 µM (active) | 8.33 µM (active) | 9.35 µM (active) | 1.87 µM (active) | 3.32 µM (active) | 7.43 µM (active) |  |
| CC(C)(Cc1ccc2ccccc2c1)NC[C@@H](O)COc1cccc(Cl)c1C#N | inactive | inactive | inactive |  | inactive | inactive | inactive |  |
| COc1cccc2c1CCCC2CCCN1CCN(C2CCCCC2)CC1 (stereo unspecified) | 16.6 µM (active) | 23.5 µM (active) | 13.2 µM (active) | 14.8 µM (active) | 18.7 µM (active) | 18.7 µM (active) |  |  |
| C=C1C(=O)OC2C=C(C)CCC=C(C)CCC12 (stereo unspecified) | inactive | 16.6 µM (active) | 18.7 µM (active) |  | 20.9 µM (active) | 18.7 µM (active) | 20.9 µM (active) |  |
| COc1cc(N2CCC(N3CCN(C)CC3)CC2)ccc1Nc1ncc(Cl)c(Nc2ccccc2S(=O)(=O)C(C)C)n1 | inactive |  |  |  |  |  |  |  |
| CC(C)OC(=O)CCCC=CC[C@@H]1[C@H](C=C[C@@H](O)COc2cccc(C(F)(F)F)c2)[C@H](O)C[C@@H]1O | 16.6 µM (active) | 16.6 µM (active) | 20.9 µM (active) | 10.5 µM (active) | 16.6 µM (active) | 18.7 µM (active) | 23.5 µM (active) |  |
| CC(C)(C)c1cc(C(=O)O)c(NC(=O)Nc2ccc3[nH]ncc3c2)s1 | inactive | 16.6 µM (active) | inactive |  | inactive |  | inactive |  |
| Cc1[nH]c(C=C2C(=O)Nc3ccc(S(=O)(=O)Cc4c(Cl)cccc4Cl)cc32)c(C)c1C(=O)N1CCC[C@H]1CN1CCCC1 | 20.9 µM (active) | 20.9 µM (active) | 7.43 µM (active) | 20.9 µM (active) | 11.8 µM (active) | 20.9 µM (active) | 26.4 µM (active) |  |
| C[C@H]1[C@H](NC(=O)C(=NOC(C)(C)C(=O)O)c2csc(N)n2)C(=O)N1S(=O)(=O)O | inactive | inactive | inactive | inactive | inactive | inactive | inactive |  |
| Cc1ccc(C(=O)Nc2cccc(C(F)(F)F)c2)cc1Nc1nc(-c2cccnc2)nc2c1cnn2C | 11.8 µM (active) | 9.35 µM (active) | 20.9 µM (active) | 18.7 µM (active) |  |  | 16.6 µM (active) |  |
| COc1ccc(-c2cc(=O)c3c(O)cc(O)cc3o2)cc1O | 8.33 µM (active) | 6.62 µM (active) | 3.32 µM (active) | inactive | 26.4 µM (active) | inactive | inactive |  |
| Cn1c(N2CCCCS2(=O)=O)nc(C(=O)NCc2ccc(F)cc2)c(O)c1=O |  | inactive | inactive | inactive |  |  | inactive | 149% (active) |
| Cc1ccc(Nc2cc(-c3cccc(N4C(=O)c5ccccc5C4=O)c3)ncn2)cc1NS(C)(=O)=O | 20.9 µM (active) | 16.6 µM (active) | 14.8 µM (active) | inactive | 20.9 µM (active) |  | 26.4 µM (active) |  |
| CC(C)C[C@H](CC(=O)O)C(=O)N[C@@H](Cc1c[nH]c2ccccc12)C(=O)N[C@@H](C)c1ccccc1 | inactive | inactive | inactive |  | inactive |  | inactive |  |

| Compound | Potency [1] | Potency [2] | Potency [3] | Potency [4] | Potency [5] | Potency [6] | Potency [7] | viability (% of DMSO control) [1] |
| --- | --- | --- | --- | --- | --- | --- | --- | --- |
| CC1(C)CCC2=C(O1)c1ccccc1C(=O)C2=O | 20.9 µM (active) | 20.9 µM (active) | 20.9 µM (active) |  | 26.4 µM (active) |  | 16.6 µM (active) |  |
| CC1(C)O[C@H]2C[C@@H]3[C@H]4CCC5=CC(=O)C=C[C@]5(C)[C@@]4(F)[C@@H](O)C[C@]3(C)[C@]2(C(=O)CO)O1 | inactive | inactive | 0.059 µM (active) | 0.003 µM (active) | 0.0083 µM (active) | inactive | inactive |  |
| CO[C@H]1C(=O)[C@]2(C)[C@@H](OC)C[C@H]3OC[C@@]3(OC(C)=O)[C@H]2[C@H](OC(=O)c2ccccc2)[C@]2(O)C[C@H](OC(=O)[C@H](O)[C@@H](NC(=O)OC(C)(C)C)c3ccccc3)C(C)=C1C2(C)C | inactive | inactive | 0.0012 µM (active) | inactive | inactive | inactive | inactive |  |
| O=C(NCc1ccccc1)c1csc(Nc2ccncn2)n1 | 16.6 µM (active) | 13.2 µM (active) | 8.33 µM (active) | 20.9 µM (active) | 26.4 µM (active) | 18.7 µM (active) |  |  |
| Cc1nc(N)sc1-c1ccnc(Nc2ccc(N3CCOCC3)cc2)n1 | 0.59 µM (active) | 3.32 µM (active) | 6.62 µM (active) | 11.8 µM (active) | 7.43 µM (active) | 16.6 µM (active) | 11.8 µM (active) |  |
| CNC1CCC(N(Cc2cccc(-c3ccncc3)c2)C(=O)c2sc3c(F)ccc(F)c3c2Cl)CC1 (stereo unspecified) | 20.9 µM (active) | 10.5 µM (active) | 14.8 µM (active) | 18.7 µM (active) | 9.35 µM (active) | 26.4 µM (active) |  |  |
| O=c1cc(CN2CCOCC2)occ1OCCCCCSc1ccnc2cc(C(F)(F)F)ccc12 | 9.35 µM (active) | 7.43 µM (active) | 9.35 µM (active) | inactive | 23.5 µM (active) |  | 11.8 µM (active) |  |
| COc1cc2ncnc(Nc3ccc(F)c(Cl)c3)c2cc1OCCCN1CCOCC1 | 17.1 µM (active) | 13.6 µM (active) | 6.05 µM (active) | 42.9 µM (active) | 21.5 µM (active) |  | 54 µM (active) |  |
| CC(=O)Nc1ccc([C@H](C)C(=O)Nc2ncc(C(C)C)s2)cc1 | 3.72 µM (active) | 2.35 µM (active) | 1.48 µM (active) | 2.64 µM (active) | 2.35 µM (active) |  | 8.33 µM (active) |  |
| CO[C@H]1C[C@@H]2CC[C@@H](C)[C@@](O)(O2)C(=O)C(=O)N2CCCC[C@@H]2C(=O)O[C@H]([C@H](C)C[C@@H]2CC[C@H](OCCO)[C@H](OC)C2)CC(=O)[C@H](C)C=C(C)[C@@H](O)[C@@H](OC)C(=O)[C@H](C)C[C@H](C)C=CC=CC=C1C | 0.235 µM (active) | 1.48 µM (active) |  |  |  |  |  |  |
| CS(=O)c1ccc(-c2nc(-c3ccc(F)cc3)c(-c3ccncc3)[nH]2)cc1 (stereo unspecified) | 34 µM (active) | 30.3 µM (active) |  |  |  |  |  |  |
| COc1cc(NC(=O)c2ccc(-c3ccc(Cl)cc3)o2)cc(OC)c1 | 10.5 µM (active) | 5.9 µM (active) | 5.9 µM (active) | inactive | inactive | inactive |  |  |
| C=C1C(=O)[C@@]23C(CC[C@@H]1[C@H]2O)[C@@]12CO[C@]3(O)[C@@H](O)[C@@H]1C(C)(C)CC[C@@H]2O (stereo partly specified) | 8.33 µM (active) | 1.18 µM (active) | 1.66 µM (active) | 11.8 µM (active) | 2.96 µM (active) | 2.35 µM (active) | 7.43 µM (active) |  |
| COc1ccc(C2Sc3ccccc3N(CCN(C)C)C(=O)C2OC(C)=O)cc1 (stereo unspecified) | 16.6 µM (active) | inactive | inactive | inactive | inactive | inactive | inactive |  |
| Clc1ccc(C(c2ccc(Cl)cc2)n2cc[n+](CC(OCc3ccc(Cl)cc3Cl)c3ccc(Cl)cc3Cl)c2)cc1 (stereo unspecified) | 4.69 µM (active) | 13.2 µM (active) | 6.62 µM (active) | 20.9 µM (active) | 9.35 µM (active) | 11.8 µM (active) | 18.7 µM (active) |  |
| NS(=O)(=O)c1cccc2c1C(=O)c1cccc(O)c1C2=O | 0.372 µM (active) | 0.187 µM (active) | 0.469 µM (active) | 0.833 µM (active) | 0.105 µM (active) | 0.469 µM (active) | 2.64 µM (active) |  |
| O=C1c2ccccc2-[n+]2ccc3c([nH]c4ccccc43)c21 | 1.32 µM (active) | 1.87 µM (active) | 0.59 µM (active) |  | 1.05 µM (active) | 1.32 µM (active) | 2.64 µM (active) |  |
| O=c1c(-c2ccc(O)cc2)coc2cc(OC3O[C@H](CO)[C@H](O)[C@H](O)[C@H]3O)cc(O)c12 (stereo partly specified) | 5.9 µM (active) | 9.35 µM (active) | 2.64 µM (active) | 16.6 µM (active) |  |  | inactive |  |
| CC(C)=CC[C@@H](O)C1=CC(=O)c2c(O)ccc(O)c2C1=O | 13.2 µM (active) | 0.264 µM (active) |  | 1.87 µM (active) | 1.18 µM (active) | 0.833 µM (active) | 1.32 µM (active) |  |
